The source of these data is PubChem BioAssay (NCATS).

Experiment [1] in a line: Cell Viability qHTS for small molecule stabilizers of the endoplasmic reticulum resident proteome (AID 1508629).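 For max response: human SH-SY5Y neuroblastoma cells carrying the GLuc-SERCaMP reporter; % is set by controls: 0 for no effect and ±100 for the full control effect.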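 Note: compound exposure about 46 h in total before the viability read.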 Note: potency is the fitted concentration of half-maximal effect. Particulars: cell viability counter-screen, 100 nM thapsigargin for final 4 h.
A short description of experiment [2]: Primary qHTS for small molecule stabilizers of the endoplasmic reticulum resident proteome: Secreted ER Calcium Modulated Protein (SERCaMP) assay (AID 1508630). Note: potency is the fitted concentration of half-maximal effect. The gist of the method:
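The SH-SY5Y reporter protocol was run at 3 concentrations up to 38.3 uM (primary) or 11 concentrations (follow-up): 16 h compound, 100 nM thapsigargin for 4 h, then extracellular luciferase luminescence.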
In general terms: In qHTS, concentration-response curves come from the screen itself.

Experiment [3] addresses Cytochrome P450 2D6 (Homo sapiens) (UniProt P10635). Description: Cytochrome P450 family 2 subfamily D member 6 (CYP2D6) small molecule antagonists: luciferase biochemical (cell-free) qHTS assay (AID 1645840; active = well fitted curve in the direction sought with a large enough effect in the repeat runs; an effect the other way counts as inactive or inconclusive; note: nearly all actives have a fitted effect of over 55% in size; note: potency is the fitted concentration of half-maximal effect). The gist of the method: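 P450-Glo CYP2D6 system: proluciferin substrate converted by enzyme to luciferin, read by luminescence proportional to activity. Enzyme-substrate mix with compound 10 min at room temperature, then NADPH regeneration 1 h before detection reagent.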

In experiment [4] the target is Cytochrome P450 2C9 (Homo sapiens) (UniProt P11712). Put plainly: Cytochrome P450 family 2 subfamily C member 9 (CYP2C9) small molecule antagonists: luciferase biochemical (cell-free) qHTS assay (AID 1645842; active = well fitted curve in the direction sought with a large enough effect in the repeat runs; an effect the other way counts as inactive or inconclusive; note: nearly all actives have a fitted effect of over 55% in size; note: potency is the fitted concentration of half-maximal effect). In outline:
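P450-Glo CYP2C9 system: proluciferin substrate with enzyme in mix containing 0.4% BSA, 10 min at room temperature, then NADPH regeneration solution added and incubated 1 h at 37C. Detection reagent stopped reaction; luminescence read after 20 min as RLU.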

Experiment [5] in a line: Primary qHTS for inhibitors of nuclear receptor binding SET domain protein 2 (NSD2) in an isogenic RCH-ACV NSD2 p.E1099K mutant (9B) (AID 1645876). Note: nearly all actives have a fitted effect of over 70% in size. Note: potency is the fitted concentration of half-maximal effect.
Experiment [6] is described as follows: Primary qHTS for inhibitors of nuclear receptor binding SET domain protein 2 (NSD2) in an RCH-ACV wild type WT cells (2C) (AID 1645877). Note: nearly all actives have a fitted effect of over 70% in size. Note: potency is the fitted concentration of half-maximal effect.
Experiment [7] can be described thus: A High-Content qHTS Against Drug Library for the Identification of Small Molecules that Inhibit DYT1 Early Onset Primary Dystonia-Associated Cell Pathology (AID 1645839; calls by dose curve). The gist of the method:
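High-content imaging quantified EGFP-TorsinA mislocalization in HEK293-derived cells inducibly expressing DYT1 mutant torsinA, after 48 h exposure to compound given together with tetracycline induction. Cell count served as a toxicity channel alongside %pathology.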

Experiment [8] can be described thus: NCATS anti-infectives library activity on HEK293 viability as a counter-qHTS vs the C. elegans viability qHTS (AID 1745854).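 Note: HEK293 cells exposed to compounds for 24 hr before the viability read; % is set by controls: 0 for no effect and ±100 for the full control effect.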 In outline:
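Counter-screen for cytotoxicity: HEK293, 24 hr, 37C, compounds up to 41.7 uM final (a dilution series, 1:5). Readout CellTiter-Glo luminescence, 10 min RT. Digitonin control, […] uM final.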

Experiment [9] has as its target N-terminal Xaa-Pro-Lys N-methyltransferase 1 (Homo sapiens) (UniProt Q9BV86). Put plainly: Confirmatory qHTS for Inhibitors of N-terminal methyltransferase 1 (NTMT1): MTaseGlo Assay (AID 1645874).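 Note: luminescence from SAH made as NTMT1 methylates SPKRIA peptide using SAM; 0% = DMSO control and -100% = no-enzyme control; nearly all actives have a fitted effect of over 65% in size.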 The gist of the method:
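SPKRIA peptide at 1 uM was methylated by 125 nM NTMT1 using 100 uM SAM over 30 min at room temperature, following a 15 min compound preincubation. Product SAH was detected luminescently.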

In a further experiment the target is Papain (Carica papaya) (UniProt P00784). Put plainly: Primary qHTS assay for inhibitors of the protease papain (AID 1645873).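 Note: papain turnover of Z-FR-AMC read as the AMC fluorescence gain over 10 min; % is set by controls: 0 for no effect and ±100 for the full control effect.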
Sequence of Papain (Carica papaya) (P00784 whole entry, looked up): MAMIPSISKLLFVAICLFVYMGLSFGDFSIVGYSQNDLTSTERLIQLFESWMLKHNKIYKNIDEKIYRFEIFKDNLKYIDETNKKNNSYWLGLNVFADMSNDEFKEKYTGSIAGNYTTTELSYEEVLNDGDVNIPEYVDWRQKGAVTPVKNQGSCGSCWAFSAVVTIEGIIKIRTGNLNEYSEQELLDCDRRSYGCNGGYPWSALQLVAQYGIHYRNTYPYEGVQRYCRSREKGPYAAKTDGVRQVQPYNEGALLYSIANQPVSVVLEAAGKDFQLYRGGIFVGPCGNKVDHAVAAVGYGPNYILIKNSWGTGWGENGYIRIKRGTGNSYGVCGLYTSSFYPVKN
The nature of experiment [10]: NCATS anti-infectives library activity on the primary C. elegans qHTS viability assay (AID 1745855; calls by dose curve). Particulars: C. elegans worm area imaging, day 7; at 41.8 µM (top of the series). The gist of the method:
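GFP read-out by 488 nm laser cytometry at day 0, 3 and 7, gated on object perimeter, area and peak intensity, scored viability of PE254-GFP-FLuc worms exposed to compound in S medium with bacterial capsules at 21 °C.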

Where “and” joins values, the source holds several entries; their conditions need not be identical. Identical values can stand only once. Inconclusive results are not listed. The source holds several records for some structures; these can differ, active in one and inactive in another. Calls of active or inactive are those of the source. Unless noted, calls come from the whole dose curve; as a rule, active = well fitted curve in the direction sought with a large enough effect; inconclusive = small, poorly fitted or top-dose-only effect, or another doubt; inactive = no such curve, though single readings can be large; an effect the other way counts as inactive or inconclusive.

Sequence of Cytochrome P450 2C9 (Homo sapiens) (P11712 whole entry, looked up): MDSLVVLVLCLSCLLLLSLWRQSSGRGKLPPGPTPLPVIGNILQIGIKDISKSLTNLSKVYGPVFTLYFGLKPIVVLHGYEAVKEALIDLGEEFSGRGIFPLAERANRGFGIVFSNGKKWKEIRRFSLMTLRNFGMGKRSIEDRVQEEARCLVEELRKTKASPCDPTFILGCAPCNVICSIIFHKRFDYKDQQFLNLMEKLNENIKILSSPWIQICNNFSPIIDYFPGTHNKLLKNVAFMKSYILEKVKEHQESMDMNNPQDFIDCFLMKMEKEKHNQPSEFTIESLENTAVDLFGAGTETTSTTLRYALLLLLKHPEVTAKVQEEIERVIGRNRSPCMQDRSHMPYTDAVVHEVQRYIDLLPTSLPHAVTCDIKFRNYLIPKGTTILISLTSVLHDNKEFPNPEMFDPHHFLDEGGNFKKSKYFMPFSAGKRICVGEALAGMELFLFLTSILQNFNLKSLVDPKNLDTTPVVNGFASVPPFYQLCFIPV
Sequence of Cytochrome P450 2D6 (Homo sapiens) (P10635 whole entry, looked up): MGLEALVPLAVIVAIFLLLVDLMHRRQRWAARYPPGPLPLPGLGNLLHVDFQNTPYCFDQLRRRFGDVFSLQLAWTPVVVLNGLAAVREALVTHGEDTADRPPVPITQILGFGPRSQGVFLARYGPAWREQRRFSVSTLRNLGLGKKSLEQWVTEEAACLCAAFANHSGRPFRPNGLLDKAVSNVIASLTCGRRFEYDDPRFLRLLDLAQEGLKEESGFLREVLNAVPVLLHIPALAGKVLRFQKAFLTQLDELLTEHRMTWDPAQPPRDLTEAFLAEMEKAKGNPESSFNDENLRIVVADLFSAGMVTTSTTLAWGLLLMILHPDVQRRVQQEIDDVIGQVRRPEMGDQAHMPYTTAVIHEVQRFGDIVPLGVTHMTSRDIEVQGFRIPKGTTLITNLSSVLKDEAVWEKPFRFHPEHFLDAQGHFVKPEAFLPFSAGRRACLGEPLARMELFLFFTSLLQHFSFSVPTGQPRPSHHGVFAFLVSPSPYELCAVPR
Sequence of N-terminal Xaa-Pro-Lys N-methyltransferase 1 (Homo sapiens) (Q9BV86 whole entry, looked up): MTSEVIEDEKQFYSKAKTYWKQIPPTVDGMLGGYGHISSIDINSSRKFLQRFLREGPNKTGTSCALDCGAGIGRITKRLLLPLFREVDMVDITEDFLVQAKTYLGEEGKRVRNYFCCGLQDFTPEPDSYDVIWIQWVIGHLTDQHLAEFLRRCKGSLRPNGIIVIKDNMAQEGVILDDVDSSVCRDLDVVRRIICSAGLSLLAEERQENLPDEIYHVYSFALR

`CO[C@@H]1[C@@H](OC(N)=O)[C@@H](O)[C@H](Oc2ccc3c(O)c(NC(=O)c4ccc(O)c(CC=C(C)C)c4)c(=O)oc3c2C)OC1(C)C`: the max response in [1] is 49.1% (inactive). Also, the Potency in [2] was 31.6 µM (active) and inactive; in [4], 3.09 µM (active). Also, the Potency result in experiment [3], in [5] and in [6] was “inactive” each time.
For `Oc1c(Cl)cc(Cl)c2cccnc12`, the Potency in [1] is 20 µM (active); in experiment [5], 3.76 µM (active); in experiment [6], 3.32 µM (active). Further, in experiment [2], the Potency result is “inactive”.
As to `C[C@@H]1CN(c2c(F)c(N)c3c(=O)c(C(=O)O)cn(C4CC4)c3c2F)C[C@H](C)N1`, the Potency result in experiment [2], in [7], in [3], in experiment [4] and in [5] was “inactive” throughout.
On to `CCOc1cc(N)c(Cl)cc1C(=O)NCC1CN(Cc2ccc(F)cc2)CCO1` (centres undefined), for which, in [1], the max response was -7.94% (inactive). Moreover, the Potency entry in experiment [2] was “inactive”. The Potency in experiment [3] is 15.5 µM (active); in experiment [5] it was 21.1 µM (active).
Consider `O=c1cc(O)c(Cl)c[nH]1`, for which the Potency result in [2], in experiment [7], in experiment [3], in experiment [4], in experiment [5] and in experiment [6] was “inactive” each time.
As to `CC(C)OC(=O)OCOP(=O)(CO[C@H](C)Cn1cnc2c(N)ncnc21)OCOC(=O)OC(C)C`, the Potency entry in experiment [2], in experiment [7], in [3], in experiment [4], in experiment [5] and in experiment [6] was “inactive” each time.
Turning to `COc1nc(N)nc2c1ncn2[C@@H]1O[C@H](CO)[C@@H](O)[C@@H]1O`, the Potency result in [2], in experiment [7], in experiment [3] and in [4] was “inactive” each time. For the same compound, the Potency is 5.31 µM (active) in [5] and 6.68 µM (active) in experiment [6].
Regarding `O=C(O)CSCC(=O)NC1CCSC1=O` (centres undefined), the Potency entry in experiment [2], in [7], in experiment [3], in [4], in experiment [5] and in [6] was “inactive” each time.
With `Cn1c(=O)c2c(ncn2CC(O)CO)n(C)c1=O` (centres undefined), the Potency result in experiment [2], in experiment [7], in experiment [3] and in experiment [5] was “inactive” in each case.
With `O=P(O)(O)C(O)(Cc1cccnc1)P(=O)(O)O`, the Potency result in [2], in [7], in experiment [3], in experiment [5] and in experiment [8] was “inactive” each time.
Regarding `O=c1oc2c(O)c(O)cc3c(=O)oc4c(O)c(O)cc1c4c23`, the Potency entry in [2], in [7], in [3] and in [6] was “inactive” each time.
As for `CCOCC(O)COc1ccc(NC(=O)CC[S+](C)C)cc1` (centres undefined), the Potency entry in experiment [2], in experiment [7], in experiment [3] and in [5] was “inactive” each time.
Turning to `CC1=NN(c2ccccc2)C(=O)C1`, the Potency entry in [2], in [7] and in experiment [5] was “inactive” throughout.
As for `COc1cc([C@@H]2c3cc4c(cc3[C@H](O)[C@H]3COC(=O)[C@H]23)OCO4)cc(OC)c1OC`, the Potency result in [2] and in experiment [3] was “inactive” each time. For the same compound, the Potency in [4] is 1.55 µM (active); in experiment [5], 7.5 nM (active) and 37.2 nM (active).
Regarding `CC(C(=O)O)c1ccc2c(c1)CC(=O)c1ccccc1S2` (centres undefined), the Potency result in [2], in [7], in experiment [5] and in experiment [6] was “inactive” throughout.
Regarding `CCc1cc(C(N)=S)ccn1`, the Potency entry in experiment [2], in experiment [7], in experiment [9], in experiment [5] and in experiment [6] was “inactive” each time.
In the case of `CCC(=O)O[C@]1(C(=O)SCF)[C@H](C)C[C@H]2[C@@H]3C[C@H](F)C4=CC(=O)C=C[C@]4(C)[C@@]3(F)[C@@H](O)C[C@@]21C`, the Potency result in experiment [2], in experiment [7], in [3] and in experiment [6] was “inactive” throughout.
Regarding `CCOC(=O)[C@H](CCc1ccccc1)N[C@H]1CS[C@H](c2cccs2)CN(CC(=O)O)C1=O`, the Potency result in experiment [2], in experiment [7], in [3] and in experiment [5] was “inactive” in each case.
Take `CCN(CC)CCn1c(=O)c(Cc2ccc(OC)cc2)nc2ccccc21`: the Potency result (in [2]; in experiment [4]; with Papain (Carica papaya); in [5]; in [6]) was “inactive” throughout. In addition, the Potency in experiment [3] is 7.56 µM (active).
Take `CCn1cc(C(=O)O)c(=O)c2cc(F)c(N3CCN(C)CC3)cc21`: the Potency result in [2], in [7] and in [5] was “inactive” each time.
On to `COC(=O)Nc1nc2ccc(C(=O)c3ccccc3)cc2[nH]1`, for which the Potency result in experiment [2], in experiment [3] and in experiment [4] was “inactive” throughout. Also, the Potency in experiment [5] is 211 nM (active) and 417 nM (active).
`O=C(O)c1cccnc1`: the Potency result in experiment [2], in experiment [7], in [3], in experiment [5] and in experiment [6] was “inactive” in each case.
As to `CCN(C)C(=O)Oc1cccc([C@H](C)N(C)C)c1`, the Potency result in [2], in experiment [7], in [5] and in experiment [6] was “inactive” throughout.
`CC(C)(C)NC(=O)[C@H]1CC[C@H]2[C@@H]3CC[C@H]4NC(=O)C=C[C@]4(C)[C@H]3CC[C@]12C`: the Potency result in experiment [2] and in experiment [3] was “inactive” throughout.
`CC(C)(C)C(=O)OCOP(=O)(COCCn1cnc2c(N)ncnc21)OCOC(=O)C(C)(C)C`: the Potency result in experiment [2], in experiment [7] and in [3] was “inactive” each time. Moreover, the Potency in experiment [5] is 7.5 µM (active) and 7.42 µM (active); in [6], 6.68 µM (active) and 7.42 µM (active). The result in [10] was inactive.
For the compound `CN(Cc1cc(Br)cc(Br)c1N)C1CCCCC1`, the Potency result in experiment [2], in experiment [7], in [5] and in experiment [6] was “inactive” each time. In addition, the Potency in experiment [3] was 0.0195 µM (active).
On to `COc1cnc(NS(=O)(=O)c2ccc(N)cc2)nc1`, for which the Potency entry in experiment [2], in [7], in [3], in experiment [5] and in [6] was “inactive” each time.
For the compound `Cn1nnc2c(C(N)=O)ncn2c1=O`, the Potency entry in experiment [2], in [7], in [3], in experiment [5] and in experiment [6] was “inactive” each time.
Consider `NNC(=O)c1ccncc1`, for which the Potency entry in experiment [2], in [7], in experiment [3], in experiment [5] and in experiment [6] was “inactive” throughout.
Regarding `Cc1nnc(NS(=O)(=O)c2ccc(N)cc2)s1`, the Potency entry in [2], in experiment [7], in [3], in [5] and in experiment [6] was “inactive” in each case.
For `CN(CCOc1ccc(CC2SC(=O)NC2=O)cc1)c1ccccn1` (centres undefined), the Potency result in experiment [2], in experiment [7], in experiment [4], in experiment [5] and in [6] was “inactive” in each case.
